Hits are enriched below; roughly 19% of the tested compounds scored in any of these assays.
HT1080NT lethal: kills 2HG-producing HT-1080-NT fibrosarcoma cells; HT-1080-NT fibrosarcoma viability, CellTiter-Glo ATP luminescence, 48 h; AID 686970; actives 1.6% (n = 360,000); Potency, µM (titrated, usually from 46.1 µM), for inactives: top-dose activity, negative = less viability, hits mostly cytotoxic;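 also: NT is the 2HG producing partner of a matched IDH1 knockdown line; potency is read from the fitted curve at half-maximal effect; 0% = DMSO-treated cells and -100% = media-only wells without cells; nearly all actives have a fitted effect of over 55% in size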
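Fibrosarcoma NT cells, 750 per well in 5% FBS RPMI, were exposed to compound for 48 hours. Viability: CellTiter-Glo luminescence.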
IL1B secr inh: inhibitors of inflammasome signaling (IL-1 beta secretion); THP-1 LPS/ATP IL-1B secretion, AlphaLISA, 16 h; hits give low values; activity change, % at 57.5 µM; actives 4.7% (n = 360,000); AID 743279; in the data active = activity change below about -50%; inconclusive = mostly about -30% to -49%
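THP-1 cells pretreated 1 hr with compounds (up to 57.5 uM final), then stimulated with LPS (250 ng/mL final) plus ATP (1.25 mM final); secreted IL-1B measured by AlphaLISA after 16 hr, decreased signal indicating inhibition.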
TDP1 cell CPT: growth inhibition of DT40 Tdp1-/-;hTDP1 cells with camptothecin (screen for TDP1 inhibitors) | chicken DT40 Tdp1-/-;hTDP1 cells + 20 nM CPT, ATP luminescence, 48 h | Potency, µM (top dose mostly 46.2 µM), without a hit: top-dose activity change, negative = growth inhibition, actives largely listed as inhibitors | actives 12% (n = 420,000) | AID 686979; also: potency is read from the fitted curve at half-maximal effect; nearly all actives have a fitted effect of over 55% in size
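Chicken DT40 Tdp1-/- cells complemented with human TDP1, 400 cells/well, exposed to compounds plus 20 nM camptothecin for at least 48 h at 37 C; viability read as ATP content by CellTiter-Glo luminescence.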
DT40 TDP1 no CPT: qHTS for Inhibitors of human tyrosyl-DNA phosphodiesterase 1 (TDP1): qHTS in cells in absence of CPT; actives 15% (n = 420,000); Potency, µM (doses to about 46.2 µM), for the others: at the highest dose activity change, negative = growth inhibition, usual class: inhibitors; DT40 Tdp1-/- hTDP1 cells, no CPT, ATP luminescence, 48 h; also: potency is read from the fitted curve at half-maximal effect; nearly all actives have a fitted effect of over 55% in size
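Camptothecin absent (DMSO only). Human TDP1-complemented DT40 knockout cells, 400 cells/well, 37 °C for minimum 48 hr; ATP measured via CellTiter-Glo, 30 min dark incubation, luminescence.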
HT1080 IDH1KD tx: toxicity to HT-1080 IDH1 knockdown cells (counter line); HT-1080 IDH1 knockdown viability, ATP luminescence, 48 h; Potency, µM (series often up to 46.1 µM), for inactives: top-dose activity, negative = toxicity, most hits filed as cytotoxic; actives 2% (n = 360,000);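 also: potency is read from the fitted curve at half-maximal effect; 0% = DMSO wells and -100% = cell-free medium wells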
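IDH1KD HT-1080 cells, 750/well, RPMI + 5% FBS; compound pinned after 2 h settling; 48 h, 37 °C; CellTiter-Glo luminescence; % activity normalised to DMSO and no-cell wells; curves fitted, classed by r2 and efficacy.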
ELG1 repair inh: blocks ELG1-dependent DNA repair in HEK293T cells; HEK293T ELG1-luciferase reporter, luminescence, 16 h; DNA damage induced by 5-fluorouridine; Potency, µM (doses to about 46.1 µM), without a hit: at the top dose activity change, negative = inhibition, usual class: inhibitors; actives 2.3% (n = 330,000); AID 504467; also: potency is read from the fitted curve at half-maximal effect; nearly all actives have a fitted effect of over 55% in size
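Overnight (16 hr) co-exposure of 2,000 cells/well to 5-fluorouridine and compound at 37 °C preceded detection. Luciferase was quantified via ONE-Glo luminescence; loss of signal denotes inhibition.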
An asterisk follows results filed as active; ? = inconclusive; . = no result given; [ ] = remark or other dose. Unless noted, calls follow the shape of the dose curve; as a rule, active = well fitted curve in the direction sought with a large enough effect; inconclusive = small, poorly fitted or top-dose-only effect, or another doubt; inactive = no such curve, though single readings can be large; an effect the other way counts as inactive or inconclusive. Unless noted, % is scaled to controls: 0 for no effect and ±100 for the full control effect.

SMILES	HT1080NT lethal	IL1B secr inh	TDP1 cell CPT	DT40 TDP1 no CPT	HT1080 IDH1KD tx	ELG1 repair inh
COC(=O)C1=C(C(=O)OC)[C@]2([C@H]3CC=CCN[C@@H](Cc4ccccc4)C(=O)N3Cc3ccccc3)C=C[C@H]1O2	-18%	-8	18µM*	15µM*	-28%	.
N=C1C(c2nc3ccccc3[nH]2)=C(O)CN1c1ccccc1	-8%	78	?	23µM*	-28%	?
COc1ccc(-n2c(-c3ccc(Br)cc3)n[nH]c2=S)cc1	-3%	0	?	?	6%	-9%
Cc1nn(Cc2ccccc2)c2c1C(c1cccnc1)C(C#N)=C(N)O2 (stereo unspecified)	-17%	4	?	?	-15%	?
Cc1nnsc1C(=O)NC1CCCc2c1cnn2-c1ccc(C(C)(C)C)cc1 (stereo unspecified)	-28%	-29	10µM*	7.3µM*	-20%	2%
CCc1ccccc1N(CC(=O)NCc1ccco1)C(=O)c1snc(C(N)=O)c1N	-1%	-19	?	18µM*	0%	-9%
CC1CCN(C2=NC(=O)/C(=C/c3ccccc3F)S2)CC1	-4%	-99*	-4%	?	-21%	?
COc1ccc(CNC(=O)CN2C(=O)NC(Cc3ccccc3)(c3ccccc3)C2=O)cc1OC (stereo unspecified)	3%	?	?	?	6%	-16%
COc1ccc(OC)c(NC(=O)c2cc3c(n(-c4ccc(Cl)cc4)c2=O)CC(C)(C)CC3=O)c1	.	.	?	-6%	.	.
CC(C)C[C@H]1CN([C@@H](CC(C)C)CN2CCC[C@@H]2CN2C(=S)NC[C@@H]2Cc2ccc(O)cc2)C(=S)N1CC1CCCCC1	21µM*	?	?	16µM*	15µM*	.
Cc1ccc(C(=O)OC(C)C(=O)NC(C)CCc2ccccc2)o1 (stereo unspecified)	7%	7	-2%	-25%	-4%	20%
Cc1cc(C(=O)NNC(=O)C(C)(C)Oc2ccc(Cl)cc2)c(C)o1	-2%	4	2%	?	0%	0%
Cc1ccc(-c2noc(-c3nnn(CC(=O)Nc4cccc(C(F)(F)F)c4)c3N)n2)cc1	.	.	2.1µM*	2.1µM*	.	.
Cn1ccc2c(-c3cccc(C=O)c3)cc3c(c21)C1CCC3O1 (stereo unspecified)	-15%	24	?	?	-23%	.
CCC(=O)Nc1nc2ccc3nc(C)sc3c2s1	-1%	14	?	21µM*	7%	?
Cc1cc(C(=O)CN2C(=O)C(=O)N(C3CCCC3)C2=O)c(C)n1CCc1ccccc1	-10%	7	?	?	-17%	-4%
CC1(C(=O)O)Oc2cccnc2NC1=O (stereo unspecified)	10%	20	-14%	-23%	8%	15%
O=C(Cn1cc(CNC(=O)C2CCCCC2)nn1)Nc1cc(C(F)(F)F)ccc1Cl	.	.	.	.	.	7%
COc1ccc(-c2oc(NC(=O)CSc3ncn[nH]3)c(C#N)c2-c2ccc(OC)cc2)cc1	?	0	13µM*	?	?	?
COc1ccc(C2(CNC(=O)Cc3ccccc3)CCCC2)cc1OC	1%	4	?	13µM*	2%[9.24 µM]	-12%
CN(N=Nc1nc[nH]c1C(=O)NN)C1CCCCC1	15%	0	-16%	-2%	15%	.
CC(=O)Oc1c(I)cc(I)cc1C(=O)Nc1ccc(Cl)cc1	21µM*	-87*	?	21µM*	21µM*	-17%
CN(C)CCNc1nc(-c2ccccc2F)c2sccc2n1	-26%	-23	?	-29%	?	.
CC(NC(=O)COc1ccc(-c2nnco2)cc1)c1ccc(Cl)cc1Cl (stereo unspecified)	0%	0	?	?	-14%	?

Screening results (PubChem BioAssay)
